# Measurements from ChEMBL document CHEMBL3988442, “University of Dundee, Small-Polar-MMV Screening Library” (2021).
# Experiments:
# [1] = target: T1, Aspartate--tRNA(Asp/Asn) ligase (Mycobacterium tuberculosis (strain ATCC 25618 / H37Rv)) (UniProt P9WFW3); assay: Assay for Asp RNA synthetase-1 from Mycobacterium tuberculosis; format: functional; parameters: scale not given: direction of the effect not stated beside the values; conditions: 30 µM; also: in the data most compounds retested in dose-response had high values
# T1 sequence (whole entry): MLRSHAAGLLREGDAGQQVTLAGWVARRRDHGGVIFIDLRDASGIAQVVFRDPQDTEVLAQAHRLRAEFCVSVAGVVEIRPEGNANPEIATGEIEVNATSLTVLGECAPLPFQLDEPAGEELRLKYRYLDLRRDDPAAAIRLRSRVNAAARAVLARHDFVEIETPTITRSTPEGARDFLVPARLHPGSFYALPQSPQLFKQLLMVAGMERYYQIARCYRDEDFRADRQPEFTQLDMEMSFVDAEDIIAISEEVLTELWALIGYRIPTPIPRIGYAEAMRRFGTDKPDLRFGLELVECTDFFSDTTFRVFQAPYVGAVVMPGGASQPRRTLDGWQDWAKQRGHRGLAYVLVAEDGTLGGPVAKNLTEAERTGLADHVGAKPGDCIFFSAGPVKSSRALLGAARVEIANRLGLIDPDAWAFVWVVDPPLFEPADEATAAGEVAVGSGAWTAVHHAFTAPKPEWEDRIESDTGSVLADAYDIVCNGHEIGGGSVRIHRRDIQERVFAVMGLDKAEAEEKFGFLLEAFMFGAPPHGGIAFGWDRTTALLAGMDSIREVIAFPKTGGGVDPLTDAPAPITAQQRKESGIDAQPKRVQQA
# [2] = target: Shiga toxin 2 (Escherichia coli O157:H7) (UniProt P09385+P09386); assay: E. coli 0.157:H7 Shiga Toxin SOP - stx2 screening assay; format: functional; parameters: scale not given: direction of the effect not stated beside the values; conditions: 30 µM
SMILES,Percent Effect [1] [%],Percent Effect [2] [%]
FC(F)(F)COCCN1CCN(c2ccc3nncn3n2)CC1,0.546,-42.1
CC(=O)N1CCCN(C(=O)NCc2cc[nH]n2)CC1,-1.74,-9.44
COc1ccccc1N1CCC(CNCc2cccc(OC)c2OC)C1 (centres undefined),10.8,-7.96
Cc1cncc(C(=O)N2CCC(Cn3cc(-c4ccsc4)nn3)CC2)c1,-0.792,-26.5
CCOCC1CN(C(=O)N(C)C)Cc2nn(C)cc21 (centres undefined),7.75,-4.03
Cc1ccc(C(=O)N2CC[C@@H]3[C@H]2CCC(=O)N3c2ccccc2)o1,-6.1,-13
CC(C)n1cc(CN2CCCN(C(=O)c3nccnc3N)CC2)cn1,6.6,-11.2
Cc1cc(O)nc(C2CCCN(Cc3ccncc3)C2)n1 (centres undefined),1.35,11.8
CC(OCC1CC1)C(=O)N1CCCN(Cc2cnn(C)c2)CC1 (centres undefined),1.41,-83.1
O=C(Cc1ccccc1Cl)N1CCCC(n2cncn2)C1 (centres undefined),-1.83,-37.6
CC(NC(=O)N1CCC(OCc2ccccc2)CC1)c1nncn1C (centres undefined),-3.22,3.46
Cc1cc(C(=O)N2Cc3ccccc3OC3(CCOCC3)C2)nc(N)n1,0.67,3.58
Cc1cncc(C2CCCN(Cc3cccn3C)C2)n1 (centres undefined),0.162,10.2
Cc1ccc(C2CCCCCN2Cc2cn(C)nc2C)cc1 (centres undefined),-5.2,-29
CCc1noc(C(C)N(C)CC(=O)Nc2c(C)cccc2C)n1 (centres undefined),-10.4,10.3
O=C(NCCOc1ccc2c(c1)OCO2)N1CCC1,0.81,-21.5
O=S1(=O)N=C(SCc2ccc(Cl)cc2)Nc2ccc(F)cc21,-0.189,-5.93
Cc1nn(C)c(N2CCOCC2)c1CNC(C)c1cccnc1 (centres undefined),-8.69,9.24
Cc1noc(C)c1CNC(=O)c1ccc(NC2CC2)nc1,3.65,13.4
CCOc1ccnc(N2CCN(C(=O)c3cn[nH]c3CC)CC2)n1,-1.77,5.02
Cc1nc(C)n(CC2CCCCN2Cc2ncc(C(C)(C)C)o2)n1 (centres undefined),-7.07,-41
COc1ccc(CN2CCc3nc(C4CCCCN4C)ncc3C2)cc1 (centres undefined),3.22,-19.9
Cn1nc(CNC(=O)C2CC2)cc1C1CC1,-2.99,-14.8
CCN(C1CCS(=O)(=O)C1)S(=O)(=O)c1cccc2cc(C)cnc12 (centres undefined),-1.66,30.4

SMILES,Percent Effect [1] [%],Percent Effect [2] [%]
Cc1nc(N2CCOCC2)nc2c1CN(C(=O)Cc1ccccn1)CC2,-2.71,-57.2
O=C(c1cc[nH]n1)N1CCCC(c2cccc(-n3ccnc3)n2)C1 (centres undefined),-2.72,9.34
O=C(NCC1CC1)[C@@H]1CCO[C@@H]2CCN(Cc3ccco3)C[C@H]21,7.48,-6.74
CN1CCC(Oc2ccc(NC(=O)c3ccccc3Br)cc2)CC1,-0.921,-69.6
N#Cc1ccccc1OCCN1CCCCC1Cn1cncn1 (centres undefined),3.26,5.17
COc1ccccc1C1CNC(=O)c2nc(-c3ncc[nH]3)[nH]c2C1 (centres undefined),2.38,-14.6
CC(C)(C(=O)NCC(N)=O)c1ccccc1F,-1.56,-19.3
CC(=O)N1CC(=O)N(c2ccccc2)CC12CCN(CC1CC1)C2 (centres undefined),13.8,-1.67
COc1ccc(COCC(O)CNC(=O)c2cnc(C)cn2)cc1 (centres undefined),0.509,-32.5
CC(C)c1nc(N2CC(N3CCCCC3C)C2)c2cnn(C)c2n1 (centres undefined),-2.71,-37.8
Cc1ccc(NC2CCN(C(=O)c3cccc(F)c3F)CC2)nn1,-4.5,-17
O=C1CCSCC(C(=O)N2CCOCC2)N1 (centres undefined),1.64,3.97
CNC(=O)c1nc2c(s1)CCN(C(=O)c1cccnc1)CC2,2.01,-18.2
O=C(NCCCO)Nc1cccc(Cl)c1F,1.48,-9.57
O=C(CC1CCCC1)N1CCCC1c1nc(O)cc(-c2ccccn2)n1 (centres undefined),-2.84,-10.1
CC(=O)NCC1CCN(C(=O)c2csc(-c3ccc(C)cc3C)n2)CC1,5.3,14
Cc1cc(C(=O)N2CCCCC2c2nc(C)cs2)[nH]n1 (centres undefined),-5.22,-15.7
COC(=O)c1ccc(C2CC(=O)Oc3cc(C)[nH]c(=O)c32)cc1 (centres undefined),-5.75,-8.85
Cc1ccc(NCc2cncc3c2CCN(C(=O)C2CC=CC2)C3)nn1,6.32,-38
CCOc1ccccc1C(=O)N1CCCC1c1ncc2c(n1)CCNC2 (centres undefined),-3.07,48.2
O=C(Cc1ccsc1)N1CCC(n2nc(-c3ccco3)ccc2=O)CC1,-0.938,18.8
CN(C)CC1CN(c2ncnc3[nH]ccc23)CCO1 (centres undefined),-0.0146,-33.5
CC(C)N1CCC(Cc2cc(-c3cccc(C(=O)O)c3)ncn2)C1 (centres undefined),-2.43,2.16
